# Unmarked numbers belong to inactive results. For part of these data: Results with a measured potency or affinity are listed apart. The source made the active and inactive calls. Unless noted, how the calls were made is not given here.
# What was measured:
# [1] = antimalarial activity against Dd2 strain (AID 2302;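 active means growth inhibition above 50% at the single 2 µM test dose, taken to imply half-maximal potency below 2 µM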;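 further: 0% = DMSO untreated growth and 100% = chloroquine plus artemisinin killed control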); conditions: P. falciparum Dd2 in RBCs, LDH growth readout, 72 h; at 2 µM; hits give high values
# [2] = HepG2 cytotoxicity, primary screen, cytotoxicity control for P. falciparum antimalarial project, cell-based, ATP luminescence (AID 2303;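 active means inhibition above 50%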;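 further: 0% = DMSO wells and 100% = digitonin-killed cells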); conditions: HepG2 viability, 24-48 h, at 10 µM, hits give high values
# [3] = target: L-lactate dehydrogenase (Plasmodium falciparum (isolate CDC / Honduras)) (UniProt Q27743); assay: PfLDH activity inhibition – cell lysate, 3D7 strain, counter-screen for P. falciparum growth inhibition project (AID 2304);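 further: 0% = vehicle and 100% = reference inhibitor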; conditions: P. falciparum 3D7 crude extract, LDH APAD/NBT absorbance; at 2 µM; hits give high values
# Sequence of L-lactate dehydrogenase (Plasmodium falciparum (isolate CDC / Honduras)) (Q27743 whole entry, looked up): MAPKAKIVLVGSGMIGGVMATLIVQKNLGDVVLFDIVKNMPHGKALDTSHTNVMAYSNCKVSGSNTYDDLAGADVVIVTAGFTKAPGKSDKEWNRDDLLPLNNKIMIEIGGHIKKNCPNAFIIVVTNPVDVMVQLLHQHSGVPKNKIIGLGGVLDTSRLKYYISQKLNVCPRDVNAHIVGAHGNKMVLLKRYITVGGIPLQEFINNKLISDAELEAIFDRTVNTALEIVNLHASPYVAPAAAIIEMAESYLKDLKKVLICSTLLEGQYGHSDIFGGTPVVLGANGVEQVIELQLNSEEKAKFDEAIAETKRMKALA
# [4] = inhibition of 3D7 malaria parasite growth – strain 3D7 (AID 2306);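 further: 0% = DMSO wells and 100% = chloroquine plus artemisinin control wells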; conditions: P. falciparum 3D7 erythrocytic growth, LDH absorbance, 72 h; at 2 µM; hits give high values
# [5] = target: Calcium-dependent protein kinase 1 (Plasmodium falciparum (isolate 3D7)) (UniProt P62344); assay: PfCDPK1 kinase inhibitors, biochemical, TCAMS library (AID 1159585; cut-off not given, nearly all actives have IC50 up to about 0.98 µM;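 further: inhibitors leave more ATP so luminescence rises with inhibition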); conditions: recombinant PfCDPK1, Kinase-Glo ATP depletion luminescence
# Sequence of Calcium-dependent protein kinase 1 (Plasmodium falciparum (isolate 3D7)) (P62344 whole entry, looked up): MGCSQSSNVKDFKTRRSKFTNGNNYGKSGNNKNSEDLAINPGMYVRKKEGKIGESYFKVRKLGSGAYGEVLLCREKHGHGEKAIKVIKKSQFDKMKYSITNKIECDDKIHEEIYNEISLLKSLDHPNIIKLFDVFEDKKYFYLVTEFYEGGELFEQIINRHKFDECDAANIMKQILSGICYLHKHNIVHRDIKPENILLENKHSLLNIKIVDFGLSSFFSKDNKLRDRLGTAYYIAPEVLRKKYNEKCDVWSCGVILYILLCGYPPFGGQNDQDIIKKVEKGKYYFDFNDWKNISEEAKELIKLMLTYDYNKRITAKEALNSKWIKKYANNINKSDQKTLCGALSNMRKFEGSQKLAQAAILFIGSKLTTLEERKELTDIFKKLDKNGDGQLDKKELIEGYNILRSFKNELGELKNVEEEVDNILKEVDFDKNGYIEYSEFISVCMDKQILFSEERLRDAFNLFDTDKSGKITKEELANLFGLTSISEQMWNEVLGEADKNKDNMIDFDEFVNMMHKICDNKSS
# [6] = target: Plasmodium falciparum protein kinase 6 (PK6, PF3D7_1337100) (UniProt Q8IDW1); assay: PfPK6 kinase inhibitors, biochemical, TCAMS library (AID 1159586); conditions: recombinant PfPK6, Kinase-Glo ATP depletion luminescence
# Sequence of Plasmodium falciparum protein kinase 6 (PK6, PF3D7_1337100) (Q8IDW1 1-305): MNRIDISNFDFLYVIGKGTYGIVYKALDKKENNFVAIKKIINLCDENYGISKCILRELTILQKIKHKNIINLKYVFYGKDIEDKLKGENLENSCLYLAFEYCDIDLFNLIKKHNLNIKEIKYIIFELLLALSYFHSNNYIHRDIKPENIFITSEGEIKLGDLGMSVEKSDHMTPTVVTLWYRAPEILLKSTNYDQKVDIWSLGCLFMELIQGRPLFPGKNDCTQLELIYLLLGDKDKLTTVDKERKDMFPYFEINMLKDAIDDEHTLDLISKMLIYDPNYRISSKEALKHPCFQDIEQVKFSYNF
# [7] = target: Protein kinase 7 (PK7), Plasmodium falciparum 3D7 (PF3D7_0213400) (UniProt Q7YTF7); assay: inhibition of Plasmodium PK7 catalytic activity – biochemical, TCAMS antimalarial set, Kinase-Glo luminescence (AID 1159587); conditions: recombinant PfPK7, Kinase-Glo ATP depletion luminescence
# Sequence of Protein kinase 7 (PK7), Plasmodium falciparum 3D7 (PF3D7_0213400) (Q7YTF7 1-343): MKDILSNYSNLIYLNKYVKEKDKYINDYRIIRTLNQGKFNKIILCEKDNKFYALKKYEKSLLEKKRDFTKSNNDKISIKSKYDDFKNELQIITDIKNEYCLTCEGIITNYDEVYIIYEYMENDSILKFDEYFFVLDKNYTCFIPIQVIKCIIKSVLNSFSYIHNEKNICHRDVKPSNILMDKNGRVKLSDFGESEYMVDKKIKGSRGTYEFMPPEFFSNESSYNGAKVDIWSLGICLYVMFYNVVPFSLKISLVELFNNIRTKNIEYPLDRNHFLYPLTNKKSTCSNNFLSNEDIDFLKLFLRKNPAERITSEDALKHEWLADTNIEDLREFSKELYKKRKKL
# [8] = target: Calcium-dependent protein kinase 4 (Plasmodium falciparum (isolate 3D7)) (UniProt Q8IBS5); assay: PfCDPK4 kinase inhibitors, biochemical, TCAMS library (AID 1159588; cut-off not given, nearly all actives have IC50 up to about 0.91 µM); conditions: recombinant PfCDPK4, Kinase-Glo ATP depletion luminescence
# Sequence of Calcium-dependent protein kinase 4 (Plasmodium falciparum (isolate 3D7)) (Q8IBS5 whole entry, looked up): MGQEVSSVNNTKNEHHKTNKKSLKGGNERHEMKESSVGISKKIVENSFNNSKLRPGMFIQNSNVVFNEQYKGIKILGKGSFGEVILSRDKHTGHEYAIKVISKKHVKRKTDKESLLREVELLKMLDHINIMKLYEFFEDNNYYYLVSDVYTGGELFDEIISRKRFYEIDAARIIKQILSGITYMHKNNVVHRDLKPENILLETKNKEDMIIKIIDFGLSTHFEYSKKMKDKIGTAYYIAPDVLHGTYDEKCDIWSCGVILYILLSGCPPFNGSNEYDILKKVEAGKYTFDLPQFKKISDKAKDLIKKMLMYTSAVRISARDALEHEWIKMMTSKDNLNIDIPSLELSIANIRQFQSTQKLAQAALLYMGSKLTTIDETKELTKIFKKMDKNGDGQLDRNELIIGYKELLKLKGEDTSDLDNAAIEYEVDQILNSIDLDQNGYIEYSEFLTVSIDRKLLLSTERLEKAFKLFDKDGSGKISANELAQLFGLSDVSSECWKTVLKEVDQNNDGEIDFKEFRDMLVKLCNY
Compound,growth inhibition [1],inhibition [2],inhibition [3] [%],growth inhibition [4],outcome [5],outcome [6],outcome [7],outcome [8]
Cn1cncc1-c1cc2c(Nc3ccc(OCc4ccccc4)cc3)ncnc2cn1,75% (active),-1%,4,99% (active),inactive,inactive,inactive,inactive
CC1CCN(CC[C@H]2CCCN2S(=O)(=O)c2cccc(NC(=O)c3cc4ccccc4s3)c2)CC1,41%,28%,2,97% (active),inactive,inactive,inactive,inactive
Cc1cc(-c2cccc(CNCc3ccc(F)cc3)c2)ccc1S(=O)(=O)NCCN1CCCC1,64% (active),49%,4,101% (active),inactive,inactive,inactive,inactive
Cc1ccc2c(-c3ccc([N+](=O)[O-])o3)cc(C)nc2c1,47%,20%,3,95% (active),inactive,inactive,inactive,inactive
O=C(Nc1cccc(CN2CCCN(Cc3ccc(O)cc3)CC2)c1)c1ccc(Cl)c(Cl)c1,81% (active),22%,-1,103% (active),inactive,inactive,inactive,inactive
CN(CCN(C)C(=O)NCc1ccccc1)C(=O)NCc1ccccc1,0%,2%,1,101% (active),inactive,inactive,inactive,inactive
Cc1cccc2[nH]c(-c3cccc(-c4ccc(NC(=O)C(=O)c5cccn5C)cc4)c3)nc12,46%,45%,-1,101% (active),inactive,inactive,inactive,inactive
COc1ccc(C2SCC(=O)N2CCc2ccc(OC)c(OC)c2)cc1 (stereo not drawn),2%,19%,1,96% (active),inactive,inactive,inactive,inactive
O=C(Nc1ccc(N2CCCN(Cc3cccc(F)c3)CC2)cc1)c1ccccc1,95% (active),25%,-4,95% (active),inactive,inactive,inactive,inactive
COc1ccc(-c2cccc(CNC3CCN(CC4Cn5c(=O)ccc6ccc(F)c4c65)CC3)c2)cc1 (stereo not drawn),74% (active),22%,0,101% (active),inactive,inactive,inactive,inactive
CCCN1CCN(c2ccccc2NS(=O)(=O)c2ccc(C(=O)Nc3ccc(Cl)cc3)cc2)CC1,9%,17%,-2,84% (active),inactive,inactive,inactive,inactive
COc1cc(-c2nnc(SCC(=O)Nc3cc(C)on3)n2C)cc(OC)c1O,2%,2%,5,89% (active),inactive,inactive,inactive,inactive
Cc1ccc(C)c(-n2c(SCC(=O)Nc3ccc(C(N)=O)cc3)nnc2-c2cccc(Cl)c2)c1,91% (active),6%,4,92% (active),inactive,inactive,inactive,inactive
CCCc1cc(NCC)nc(Nc2ccc(C)cc2)n1,16%,22%,-1,95% (active),inactive,inactive,inactive,inactive
Oc1ccc(CCNc2nc(NCCCOc3ccccc3-c3ccc(C(F)(F)F)cc3)nc(N3CCNCC3)n2)cc1,49%,64% (active),0,101% (active),inactive,inactive,inactive,inactive
CC(=O)N1Cc2ccccc2C1=O,-1%,10%,-4,97% (active),inactive,inactive,inactive,inactive
OC(c1ccc(Cl)cc1)(c1ccc(Cl)cc1)C(c1ccc(Cl)cc1)n1ccnc1 (stereo not drawn),100% (active),15%,-3,101% (active),inactive,inactive,inactive,inactive
O=C(Nc1ccc(C(=O)Oc2cccc3ccccc23)cc1)N[C@@H](Cc1ccc(O)cc1)C(=O)NC1CCN(Cc2ccc(O)cc2)C1 (stereo partly drawn),-5%,-1%,1,87% (active),inactive,inactive,inactive,inactive

Compound,growth inhibition [1],inhibition [2],inhibition [3] [%],growth inhibition [4],outcome [5],outcome [6],outcome [7],outcome [8]
N#Cc1ccc(C=NNc2nc3ccccc3[nH]2)cc1,71% (active),-4%,3,101% (active),inactive,inactive,inactive,inactive
CC1(C)N=C(N)N=C(N)N1OCCCCCOc1ccccc1,97% (active),61% (active),4,95% (active),inactive,inactive,inactive,inactive
CN1CCc2cc(NS(=O)(=O)c3ccc(-c4ccc(Cl)s4)cc3)c(N3CCCCC3)cc2CC1,29%,14%,3,98% (active),inactive,inactive,inactive,inactive
CN(C)c1ccc(CN2CCC(NC(=O)c3ccc(-c4cccc(Cl)c4)s3)CC2)cc1,44%,65% (active),-3,93% (active),inactive,inactive,inactive,inactive
CC(C)CCN1CCCN(Cc2cccc(NC(=O)c3ccc(Cl)c(Cl)c3)c2)CC1,13%,35%,-1,92% (active),inactive,inactive,inactive,inactive
O=[N+]([O-])c1cccc(CNC2CCN(Cc3ccc(Cl)c(Cl)c3)CC2)c1,71% (active),5%,3,100% (active),inactive,inactive,inactive,inactive
FC(F)(F)c1cccc(Nc2nc(-n3ccnc3)nc(-n3ccnc3)n2)c1,9%,5%,1,97% (active),inactive,inactive,inactive,inactive
CCn1ncc(Cl)c1CN(C)S(=O)(=O)c1ccc2ccccc2c1,91% (active),16%,-2,101% (active),inactive,inactive,inactive,inactive
COc1ccc(NC2=C(c3ccccc3)C(=O)c3ccccc32)cn1,84% (active),-9%,2,96% (active),inactive,inactive,inactive,inactive
CC[C@@]1(O)C(=O)OCc2c1cc1n(c2=O)Cc2c-1nc1cc3c(cc1c2CN1CCN(C)CC1)OCCO3,97% (active),79% (active),1,98% (active),inactive,inactive,inactive,inactive
CN1CCN(C(=O)CN2CCC3(CCC2=O)NC(=O)c2ccccc2O3)CC1 (stereo not drawn),98% (active),-7%,2,99% (active),inactive,inactive,inactive,inactive
N#Cc1ccc(-n2cc(C(=O)Nc3ccc4c(c3)CCN(C3CCC3)CC4)c(C(F)(F)F)n2)cc1,99% (active),37%,-2,102% (active),inactive,inactive,inactive,inactive
COc1ccccc1N1CCN(Cc2c(O)ccc3cc(Br)ccc23)CC1,75% (active),8%,2,89% (active),inactive,inactive,inactive,inactive
COc1ccc(-c2cccc(NC(=O)c3cccc(C#N)c3)c2)cc1CN1CCCN(C)CC1,99% (active),22%,-4,101% (active),inactive,inactive,inactive,inactive
Cc1cnc(Nc2ccccc2)nc1NCCC(=O)Nc1ccccc1,7%,10%,3,89% (active),inactive,inactive,inactive,inactive
Cc1[nH]c(C)c(-c2ccc(C(=O)c3ccccc3)cc2)c(=O)c1Br,96% (active),-10%,1,95% (active),inactive,inactive,inactive,inactive
COC(=O)c1ccccc1COc1ccc(CC2(NC(=O)[C@H](Nc3ccc(C#N)c4ccccc34)C(C)(C)C)CCCC2)cc1,82% (active),1%,2,95% (active),inactive,inactive,inactive,inactive
CC(C)(C)c1cc(C(=O)N2CCN(c3cnccn3)CC2)n(Cc2ccccc2)n1,33%,-1%,-4,92% (active),inactive,inactive,inactive,inactive

# Source: PubChem BioAssay
